Experimental data from PubChem BioAssay (NCATS).
Records with an inconclusive call do not appear. A number with no mark means an inactive call. Calls come from the whole dose curve; tested in HEK293 reporter line.

assay: qHTS for Inhibitors of the Functional Ribonucleoprotein Complex (vRNP) of Lymphocytic Choriomeningitis Arenaviruses (LCMV): Viability assay - alamar blue signal for LCMV Primary Screen (AID 1347085); settings: alamar blue viability counter-screen, LCMV vRNP screen cells; series mostly up to 57.5 µM; activity change, negative = lower viability: at the top concentration; note: nearly all actives have a fitted effect of over 80% in size
% is set by controls: 0 for no effect and ±100 for the full control effect.

SMILES	activity change, negative = lower viability
COc1ccc(-c2coc3cc(OC)cc(O)c3c2=O)cc1	0.671%
CC/C=C\CCOC(=O)CCCCC	6.18% [at 115 µM]
COc1cc(C2c3cc4c(c(O)c3CC3COC(=O)C32)OCO4)cc(OC)c1O (stereo not given)	-104%
CN1CCc2cc3c(cc2C1)OCO3	6.45%
CC(C)=CCC1=C(O)[C@](O)(CC=C(C)C)C(=O)C(C(=O)CC(C)C)=C1O	-4.36%
CC(C)NC(=O)NCCCCCCS(C)=O (stereo not given)	13.3%
C[C@@]12CC[C@H]3OC(=O)C=C3C1CC[C@@]13CC(CCC12)[C@](CO)(O[C@H]1O[C@H](CO)[C@@H](O)[C@H](O)[C@H]1O)C3 (stereo not given in full)	7.05%
COC(=O)C1=CO[C@@H](OC2OC(CO)C(O)C(O)C2O)[C@@H]2C(CO)=CC[C@H]12 (stereo not given in full)	9.96%
O=C(O)c1cc(N(Cc2ccccc2O)Cc2ccccc2O)ccc1O	12.1%
COc1c(-c2ccc(O)cc2)oc2cc(O)cc(O)c2c1=O	-6.2%
COc1ccc([C@H]2c3cc(OC)c(OC)cc3C[C@@H](C)[C@@H]2C)cc1OC	12.4%
CC(O)C1C(=O)N2C(C(=O)O)=C(SC3CNC(C(=O)N(C)C)C3)C(C)C12 (stereo not given)	15.3%
C[N+](C)(C)C[C@H](O)CC(=O)[O-]	13.9%
C/C=C(/CC[C@@H](C)[C@H]1CC[C@H]2C3=CC[C@H]4[C@H](C)[C@@H](O)CC[C@]4(C)[C@H]3CC[C@]12C)C(C)C	3.23%
O=C(OCCc1ccccc1)c1ccccc1	-1.39% [at 115 µM]
O=C1N[C@@H](Cc2c[nH]c3ccccc23)C(=O)N[C@H]1Cc1c[nH]c2ccccc12	-9.29%
O=C(O)CCC[C@H](O)\C=C/C=C/C=C/[C@H](O)C/C=C\CCCCCO	-25.2% [at 0.757 µM]
CC[C@@H]1C=C(C)C[C@H](C)C[C@H](OC)[C@H]2O[C@@](O)(C(=O)C(=O)N3CCCC[C@@H]3C(=O)O[C@H](C(C)=C[C@@H]3CC[C@H](Cl)[C@H](OC)C3)[C@H](C)[C@@H](O)CC1=O)[C@H](C)C[C@H]2OC	0.412%
COc1cc(OC)c2c(-c3ccccc3)cc(=O)oc2c1	-17.9%
CC[C@H]1NC(=O)[C@@H](NC(=O)c2ncccc2O)[C@@H](C)OC(=O)[C@H](c2ccccc2)NC(=O)[C@@H]2CC(=O)CCN2C(=O)[C@H](Cc2ccccc2)N(C)C(=O)[C@@H]2CCCN2C1=O	27.7%

SMILES	activity change, negative = lower viability
CC(c1c(O)c2ccccc2[nH]c1=O)C1(C)CCC(O)C(C)(C)O1 (stereo not given)	2.22%
CC12C=CC(=O)C=C1CCC1C2CCC2(C)C(C(=O)CO)CCC12 (stereo not given)	38.8%
COc1ccc(C2Sc3ccccc3N(CCN(C)C)C(=O)C2OC(C)=O)cc1 (stereo not given)	-11.4%
Cc1cc2c(c(CO)c1CCO)C(=O)[C@@H](C)[C@@H]2O	3.73%
COC(=O)c1ccccc1OC	0.839% [at 115 µM]
CCOC(=O)c1ccccc1	10.4% [at 115 µM]
O=C(O)[C@@H]1Cc2c([nH]c3ccccc23)C2CCC(=O)N21 (stereo not given in full)	-1.49%
CO[C@H]1/C=C\O[C@@]2(C)Oc3c(C)c(O)c4c(O)c(c5c(nc6cc(C)ccn65)c4c3C2=O)NC(=O)C(C)=CC=C[C@H](C)[C@H](O)[C@@H](C)[C@@H](O)[C@@H](C)[C@H](OC(C)=O)[C@H]1C	8.25%
Cn1cnc2c(ncn2[C@@H]2O[C@H](CO)[C@@H](O)[C@H]2O)c1=N	6.08%
CC1(C)C[C@H]2C3=CCC4[C@@]5(C)CC[C@H](O)C(C)(C)C5CC[C@@]4(C)[C@]3(C)[C@@H](O)[C@@H](O)[C@@]2(CO)[C@@H](O)[C@@H]1O (stereo not given in full)	8.66%
CC/C=C\CCOC(C)OCC (stereo not given)	22.5% [at 115 µM]
CC(=O)OC[C@]12CCC(C)=C[C@H]1O[C@@H]1[C@H](O)[C@@H](OC(C)=O)[C@@]2(C)[C@]12CO2	-152%
OC1O[C@H](c2ccc3c(c2)OCO3)[C@H]2CO[C@H](c3ccc4c(c3)OCO4)[C@@H]12 (stereo not given in full)	9.23%
CCc1cc(C(C)=NOCc2ccc(C3CCCCC3)c(C(F)(F)F)c2)ccc1CN1CC(C(=O)O)C1	-13%
CCCCCCCCCCCCCC[C@@H](O)[C@@H](O)[C@@H](N)CO	7.28%
COC(=O)c1cc2c([nH]c3ccccc32)c(C)n1	-20.1%
OC[C@H]1O[C@@H](O[C@H]2[C@@H](O)[C@@](O)(CO)O[C@@H]2CO)[C@H](O)[C@@H](O)[C@@H]1O	-8.69%
CC1(C)CCC[C@]2(C)[C@H]3CCO[C@]3(C)CC[C@@H]12	17.8% [at 115 µM]
COC(=O)CC1[C@@]2(C)C[C@]34OC5(C)OC6(C7CC(=O)OC(c8ccoc8)[C@]7(C)CCC6(O5)[C@]13C)C(OC(C)=O)[C@]4(OC(C)=O)C2OC(C)=O (stereo not given in full)	7.53%
CC/C=C\CCCCCCCCCCOC(C)=O	23.6% [at 115 µM]
